About 2,000 (36%) of roughly 5,500 compounds were called active. Inconclusive results (about 18%) are left out. Cut-off read from the data, not from the text of the source: active = normalized growth mostly below about 0.91 (no sharp cut-off); inconclusive = no clear call, values can overlap the other calls; inactive = mostly above about 0.92. The list shows a part of the results.
Test: chemical genetic growth profiling, strain panel (AID 1159580);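 note: tested at 20 µM; growth read once vehicle control cultures reached saturation at 30 °C; 1 = growth at the plate median or of vehicle wells; lower values mean less growth of the strain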
Details: growth OD

Measured: normalized growth

C1N2CN3CN1CN(C2)C3
inactive: S. cerevisiae deletion strains, locus YJR075W, strain HOC1, hits give low values 0.986 | S. cerevisiae deletion strains, locus YKL068W, hits give low values 0.976 | S. cerevisiae deletion strains, locus YKL085W, strain MDH1 (second series), hits give low values 0.987 | S. cerevisiae deletion strains, locus YKL085W, strain MDH1, hits give low values 0.987 | S. cerevisiae deletion strains, locus YKL160W, strain elf1, hits give low values 0.973 | S. cerevisiae deletion strains, locus YKL190W, strain CNB1, hits give low values 0.98 | S. cerevisiae deletion strains, locus YKR001C, strain vps1, hits give low values 0.965 | S. cerevisiae deletion strains, locus YKR026C, strain gcn3, hits give low values 0.997 | S. cerevisiae deletion strains, locus YKR091W, strain srl3, hits give low values 0.985 | S. cerevisiae deletion strains, locus YLL001W, strain dnm1, hits give low values 0.93 | S. cerevisiae deletion strains, locus YLL026W, hits give low values 0.993 | S. cerevisiae deletion strains, locus YLL041C, strain sdh2, hits give low values 0.983 | S. cerevisiae deletion strains, locus YLR027C, strain aat2, hits give low values 0.996 | S. cerevisiae deletion strains, locus YLR039C, strain RIC1, hits give low values 0.899 | S. cerevisiae deletion strains, locus YLR058C, strain SHM2, hits give low values 0.976 | S. cerevisiae deletion strains, locus YLR102C, strain apc9, hits give low values 0.968 | S. cerevisiae deletion strains, locus YLR113W, strain HOG1, hits give low values 0.906 | S. cerevisiae deletion strains, locus YLR221C, strain rsa3, hits give low values 0.965 | S. cerevisiae deletion strains, locus YLR258W, strain gsy2, hits give low values 0.994 | S. cerevisiae deletion strains, locus YLR262C, strain YPT6 (second series), hits give low values 0.959 | S. cerevisiae deletion strains, locus YLR262C, strain YPT6, hits give low values 0.889 | S. cerevisiae deletion strains, locus YLR268W, strain sec22, hits give low values 0.957 | S. cerevisiae deletion strains, locus YLR320W, strain mms22, hits give low values 0.961 | S. cerevisiae deletion strains, locus YLR330W, strain CHS5, hits give low values 0.985 | S. cerevisiae deletion strains, locus YLR342W, strain FKS1 (second series), hits give low values 0.991 | S. cerevisiae deletion strains, locus YLR342W, strain FKS1, hits give low values 0.982 | S. cerevisiae deletion strains, locus YLR357W, strain rsc2, hits give low values 0.971 | S. cerevisiae deletion strains, locus YLR370C, strain arc18, hits give low values 0.988 | S. cerevisiae deletion strains, locus YLR371W, strain rom2, hits give low values 0.98 | S. cerevisiae deletion strains, locus YLR384C, strain iki3, hits give low values 0.989 | S. cerevisiae deletion strains, locus YLR418C, strain cdc73, hits give low values 0.934 | S. cerevisiae deletion strains, locus YML016C, strain PPZ1, hits give low values 0.983 | S. cerevisiae deletion strains, locus YML032C, strain rad52, hits give low values 0.932 | S. cerevisiae deletion strains, locus YML120C, strain ndi1, hits give low values 0.967 | S. cerevisiae deletion strains, locus YML124C, strain tub3, hits give low values 0.982 | S. cerevisiae deletion strains, locus YMR058W, strain fet3, hits give low values 0.998 | S. cerevisiae deletion strains, locus YMR078C, strain ctf18, hits give low values 0.947 | S. cerevisiae deletion strains, locus YMR125W, strain sto1, hits give low values 0.975 | S. cerevisiae deletion strains, locus YMR129W, hits give low values 0.992 | S. cerevisiae deletion strains, locus YMR205C, strain PFK2, hits give low values 0.959 | S. cerevisiae deletion strains, locus YMR223W, strain ubp8, hits give low values 0.966 | S. cerevisiae deletion strains, locus YMR231W, strain pep5, hits give low values 0.992 | S. cerevisiae deletion strains, locus YMR263W, strain SAP30, hits give low values 0.97 | S. cerevisiae deletion strains, locus YMR307W, strain GAS1, hits give low values 0.994 | S. cerevisiae deletion strains, locus YNL067W, strain RPL9B, hits give low values 0.966 | S. cerevisiae deletion strains, locus YNL071W, strain lat1, hits give low values 0.973 | S. cerevisiae deletion strains, locus YNL128W, strain TEP1, hits give low values 0.981 | S. cerevisiae deletion strains, locus YNL153C, strain GIM3, hits give low values 0.968 | S. cerevisiae deletion strains, locus YNL183C, strain NPR1, hits give low values 0.972 | S. cerevisiae deletion strains, locus YNL209W, strain ssb2, hits give low values 0.986 | S. cerevisiae deletion strains, locus YNL233W, strain BNI4, hits give low values 0.99 | S. cerevisiae deletion strains, locus YNL248C, strain rpa49, hits give low values 0.982 | S. cerevisiae deletion strains, locus YNL271C, strain bni1, hits give low values 0.959 | S. cerevisiae deletion strains, locus YNL298W, strain CLA4, hits give low values 0.923 | S. cerevisiae deletion strains, locus YNL307C, strain MCK1, hits give low values 0.989 | S. cerevisiae deletion strains, locus YNL322C, strain KRE1 (second series), hits give low values 0.983 | S. cerevisiae deletion strains, locus YNL322C, strain KRE1, hits give low values 0.982 | S. cerevisiae deletion strains, locus YNR049C, strain mso1, hits give low values 0.994 | S. cerevisiae deletion strains, locus YNR052C, strain pop2, hits give low values 0.956 | S. cerevisiae deletion strains, locus YOL006C, strain TOP1, hits give low values 0.931 | S. cerevisiae deletion strains, locus YOL012C, strain htz1 1.62 | S. cerevisiae deletion strains, locus YOL147C, strain pex11, hits give low values 0.98 | S. cerevisiae deletion strains, locus YOR001W, strain rrp6, hits give low values 1.01 | S. cerevisiae deletion strains, locus YOR061W, strain CKA2, hits give low values 0.957 | S. cerevisiae deletion strains, locus YOR069W, strain VPS5, hits give low values 0.998 | S. cerevisiae deletion strains, locus YOR070C, strain gyp1, hits give low values 0.992 | S. cerevisiae deletion strains, locus YOR080W, strain dia2, hits give low values 0.994 | S. cerevisiae deletion strains, locus YOR083W, strain WHI5, hits give low values 0.961 | S. cerevisiae deletion strains, locus YOR106W, strain vam3, hits give low values 0.986 | S. cerevisiae deletion strains, locus YOR136W, strain idh2, hits give low values 0.989 | S. cerevisiae deletion strains, locus YOR144C, strain elg1, hits give low values 0.984 | S. cerevisiae deletion strains, locus YOR184W, strain ser1, hits give low values 1.02 | S. cerevisiae deletion strains, locus YOR265W, strain rbl2, hits give low values 0.993 | S. cerevisiae deletion strains, locus YOR270C, strain vph1, hits give low values 0.958 | S. cerevisiae deletion strains, locus YOR290C, strain snf2, hits give low values 0.914 | S. cerevisiae deletion strains, locus YOR316C, strain cot1, hits give low values 0.968 | S. cerevisiae deletion strains, locus YPL051W, strain arl3, hits give low values 0.984 | S. cerevisiae deletion strains, locus YPL055C, strain LGE1, hits give low values 0.977 | S. cerevisiae deletion strains, locus YPL078C, strain atp4, hits give low values 0.965 | S. cerevisiae deletion strains, locus YPL106C, strain sse1, hits give low values 0.967 | S. cerevisiae deletion strains, locus YPL240C, strain hsp82, hits give low values 0.993 | S. cerevisiae deletion strains, locus YPL256C, strain CLN2, hits give low values 0.948 | S. cerevisiae deletion strains, locus YPR119W, strain clb2, hits give low values 0.983 | S. cerevisiae deletion strains, locus YPR141C, strain kar3, hits give low values 0.95 | S. cerevisiae deletion strains, locus YPR163C, strain tif3, hits give low values 0.984 | S. cerevisiae deletion strains, locus YPR167C, strain met16, hits give low values 0.978 | S. cerevisiae deletion strains, strain wtn01, hits give low values 0.959 | S. cerevisiae strains, strain wild type, hits give low values 0.989
active: S. cerevisiae deletion strains, locus YKL009W, strain mrt4, hits give low values 0.834 | S. cerevisiae deletion strains, locus YNL250W, strain rad50, hits give low values 0.834 | S. cerevisiae deletion strains, locus YOR231W, strain MKK1, hits give low values 0.794 | S. cerevisiae deletion strains, locus YPL241C, strain CIN2, hits give low values 1.08 [resistant]
